Experimental data as given in PubChem BioAssay (Tox21).
Records with an inconclusive call do not appear. Where a call stands in place of a potency, no number is given. Calls of active or inactive are those of the source. Calls come from the whole dose curve; as a rule, active = well fitted curve in the direction sought with a large enough effect in the repeat runs; inconclusive = weak or mixed curves; inactive = no such curve, though single readings can be large; an effect the other way counts as inactive or inconclusive.

Columns and labels:
[1] = target: Cytochrome P450 2C19 (Homo sapiens) (UniProt P33261); assay: Cytochrome P450 Family 2 Subfamily C Member 19 (CYP2C19) small molecule antagonists: luciferase reporter qHTS assay (AID 1671197); conditions: P450-Glo CYP2C19 enzyme, luciferin luminescence, 1 h; series mostly up to 115 µM; note: nearly all actives have a fitted effect of over 65% in size
Sequence of Cytochrome P450 2C19 (Homo sapiens) (P33261 whole entry, looked up): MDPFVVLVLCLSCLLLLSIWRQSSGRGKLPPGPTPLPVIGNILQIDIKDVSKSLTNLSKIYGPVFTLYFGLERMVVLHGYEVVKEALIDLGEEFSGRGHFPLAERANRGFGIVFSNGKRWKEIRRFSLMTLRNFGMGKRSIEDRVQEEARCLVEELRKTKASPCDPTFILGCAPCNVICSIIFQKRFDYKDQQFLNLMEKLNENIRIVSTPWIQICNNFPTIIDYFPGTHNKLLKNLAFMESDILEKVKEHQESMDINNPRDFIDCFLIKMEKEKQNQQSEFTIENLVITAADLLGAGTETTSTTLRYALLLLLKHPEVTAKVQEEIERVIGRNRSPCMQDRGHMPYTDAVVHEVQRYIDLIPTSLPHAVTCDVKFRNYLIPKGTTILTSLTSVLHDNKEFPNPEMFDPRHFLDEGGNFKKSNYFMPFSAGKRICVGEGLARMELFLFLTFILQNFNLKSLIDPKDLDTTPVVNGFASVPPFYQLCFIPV
Method in brief: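 CYP2C19 P450-Glo, 1536-well qHTS. Cpd + enzyme/proluciferin substrate 10 min RT; + NADPH regen, 37C 1 h; stop with luciferin detection reagent, 20 min RT, luminescence (RLU). Pos ctrl ketoconazole.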

[2] = target: Voltage-gated inwardly rectifying potassium channel KCNH2 (Homo sapiens) (UniProt Q12809); assay: Human Ether-a-go-go-Related Gene (hERG) channel small molecule antagonists: fluorescence cell-based qHTS assay (AID 1671200); conditions: hERG-U2OS cells, FluxOR thallium flux fluorescence; series mostly up to 76.8 µM; note: nearly all actives have a fitted effect of over 50% in size
Sequence of Voltage-gated inwardly rectifying potassium channel KCNH2 (Homo sapiens) (Q12809 whole entry, looked up): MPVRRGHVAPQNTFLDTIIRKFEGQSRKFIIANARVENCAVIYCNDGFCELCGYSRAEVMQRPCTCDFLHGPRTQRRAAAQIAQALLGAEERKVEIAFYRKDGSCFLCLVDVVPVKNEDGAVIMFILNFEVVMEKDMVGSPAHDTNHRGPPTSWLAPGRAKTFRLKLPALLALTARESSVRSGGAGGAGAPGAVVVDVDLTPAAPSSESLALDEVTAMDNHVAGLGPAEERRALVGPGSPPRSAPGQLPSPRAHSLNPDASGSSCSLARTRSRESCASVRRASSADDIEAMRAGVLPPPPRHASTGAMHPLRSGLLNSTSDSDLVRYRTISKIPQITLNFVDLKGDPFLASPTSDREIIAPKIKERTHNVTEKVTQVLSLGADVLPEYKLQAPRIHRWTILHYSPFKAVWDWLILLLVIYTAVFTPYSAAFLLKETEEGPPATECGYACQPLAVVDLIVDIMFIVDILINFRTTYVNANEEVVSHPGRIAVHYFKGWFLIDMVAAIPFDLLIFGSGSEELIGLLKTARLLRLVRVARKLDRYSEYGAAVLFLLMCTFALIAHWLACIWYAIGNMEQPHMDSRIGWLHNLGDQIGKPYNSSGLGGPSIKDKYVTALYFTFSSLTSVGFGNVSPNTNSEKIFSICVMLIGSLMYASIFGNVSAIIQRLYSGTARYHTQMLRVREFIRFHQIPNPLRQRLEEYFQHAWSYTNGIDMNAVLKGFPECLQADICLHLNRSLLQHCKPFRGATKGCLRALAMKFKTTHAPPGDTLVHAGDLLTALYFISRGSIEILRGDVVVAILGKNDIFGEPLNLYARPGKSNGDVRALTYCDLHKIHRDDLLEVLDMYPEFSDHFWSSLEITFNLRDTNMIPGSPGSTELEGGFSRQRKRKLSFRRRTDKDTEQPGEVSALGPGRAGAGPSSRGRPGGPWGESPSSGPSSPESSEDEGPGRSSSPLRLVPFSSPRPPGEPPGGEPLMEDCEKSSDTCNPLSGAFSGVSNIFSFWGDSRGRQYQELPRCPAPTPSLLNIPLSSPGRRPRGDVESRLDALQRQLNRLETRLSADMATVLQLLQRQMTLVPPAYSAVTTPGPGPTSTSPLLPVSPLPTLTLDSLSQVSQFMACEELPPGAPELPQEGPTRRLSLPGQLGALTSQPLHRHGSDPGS
Method in brief: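 Kinetic two-minute fluorescence traces, sampled at 1 s, were collected following thallium stimulus of U2OS cells (1000 per well) that had been cultured overnight at 37 C and loaded with FluxOR II.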

[3] = target: Cytochrome P450 3A4 (Homo sapiens) (UniProt P08684); assay: Cytochrome P450 Family 3 Subfamily A Member 4 (CYP3A4) small molecule antagonists: luciferase reporter qHTS assay (AID 1671201); conditions: P450-Glo CYP3A4 enzyme, luciferin luminescence, 1 h; series mostly up to 115 µM; note: nearly all actives have a fitted effect of over 50% in size
Sequence of Cytochrome P450 3A4 (Homo sapiens) (P08684 whole entry, looked up): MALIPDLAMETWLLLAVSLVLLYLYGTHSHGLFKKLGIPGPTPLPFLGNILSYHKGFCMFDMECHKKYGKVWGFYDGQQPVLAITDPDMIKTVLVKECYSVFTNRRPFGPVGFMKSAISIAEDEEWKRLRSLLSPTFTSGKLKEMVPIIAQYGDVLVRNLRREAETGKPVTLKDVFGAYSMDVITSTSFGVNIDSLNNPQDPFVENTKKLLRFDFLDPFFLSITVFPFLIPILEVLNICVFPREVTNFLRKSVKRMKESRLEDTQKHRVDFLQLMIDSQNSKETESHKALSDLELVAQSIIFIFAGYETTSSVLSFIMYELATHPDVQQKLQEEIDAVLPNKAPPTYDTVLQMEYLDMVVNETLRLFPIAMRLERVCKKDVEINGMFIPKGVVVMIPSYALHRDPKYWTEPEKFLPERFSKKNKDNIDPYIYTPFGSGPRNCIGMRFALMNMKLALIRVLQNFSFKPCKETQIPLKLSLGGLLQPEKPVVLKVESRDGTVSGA
Method in brief: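 Proluciferin-to-luciferin conversion by CYP3A4, NADPH-regenerated, 1 h RT; luminescence read as RLU. Ketoconazole as control.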

[4] = target: Cytochrome P450 1A2 (Homo sapiens) (UniProt P05177); assay: Cytochrome P450 Family 1 Subfamily A Member 2 (CYP1A2) small molecule antagonists: luciferase reporter qHTS assay (AID 1671199); conditions: P450-Glo CYP1A2 enzyme, luciferin luminescence, 1 h; series mostly up to 115 µM; note: nearly all actives have a fitted effect of over 50% in size
Sequence of Cytochrome P450 1A2 (Homo sapiens) (P05177 whole entry, looked up): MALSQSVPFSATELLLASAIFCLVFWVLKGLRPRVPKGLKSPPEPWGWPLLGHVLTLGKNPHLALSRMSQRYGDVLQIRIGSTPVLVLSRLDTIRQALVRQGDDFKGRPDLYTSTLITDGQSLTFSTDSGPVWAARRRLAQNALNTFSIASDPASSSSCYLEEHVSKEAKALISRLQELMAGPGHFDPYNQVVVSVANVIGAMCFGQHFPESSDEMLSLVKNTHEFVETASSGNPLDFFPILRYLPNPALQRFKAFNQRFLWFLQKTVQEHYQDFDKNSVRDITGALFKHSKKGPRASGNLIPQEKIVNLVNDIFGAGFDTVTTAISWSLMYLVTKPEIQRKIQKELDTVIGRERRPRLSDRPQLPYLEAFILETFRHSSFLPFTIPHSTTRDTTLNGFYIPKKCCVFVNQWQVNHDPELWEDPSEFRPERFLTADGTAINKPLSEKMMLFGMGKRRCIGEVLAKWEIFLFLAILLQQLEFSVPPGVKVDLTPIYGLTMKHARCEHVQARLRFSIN
Method in brief: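 Signal from luciferin formed by CYP1A2 from a proluciferin substrate is read as luminescence, expressed in relative luminescence units. Compounds sit with enzyme 10 min, NADPH-driven reaction runs 1 h, all at room temperature.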

[5] = target: Cytochrome P450 2C9 (Homo sapiens) (UniProt P11712); assay: Cytochrome P450 Family 2 Subfamily C Member 9 (CYP2C9) small molecule antagonists: luciferase reporter qHTS assay (AID 1671198); conditions: P450-Glo CYP2C9 enzyme assay, luciferin luminescence; series mostly up to 115 µM; note: nearly all actives have a fitted effect of over 50% in size
Sequence of Cytochrome P450 2C9 (Homo sapiens) (P11712 whole entry, looked up): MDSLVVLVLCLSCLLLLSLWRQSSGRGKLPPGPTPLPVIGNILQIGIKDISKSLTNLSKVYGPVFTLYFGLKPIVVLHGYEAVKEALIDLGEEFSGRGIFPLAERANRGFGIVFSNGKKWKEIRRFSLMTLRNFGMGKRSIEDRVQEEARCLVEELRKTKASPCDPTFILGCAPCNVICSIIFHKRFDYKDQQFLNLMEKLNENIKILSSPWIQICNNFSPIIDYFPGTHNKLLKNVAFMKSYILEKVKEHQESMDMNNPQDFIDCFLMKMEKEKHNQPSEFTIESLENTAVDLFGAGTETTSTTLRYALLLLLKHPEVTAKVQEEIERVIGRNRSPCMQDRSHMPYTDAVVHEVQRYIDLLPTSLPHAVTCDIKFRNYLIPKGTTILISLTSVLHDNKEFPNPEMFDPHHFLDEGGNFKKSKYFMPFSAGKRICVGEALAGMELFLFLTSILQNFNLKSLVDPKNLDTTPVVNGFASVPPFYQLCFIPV
Method in brief: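 CYP2C9 activity was measured with a P450-Glo proluciferin substrate. Enzyme–substrate mix was held with compound for 10 min at room temperature, then NADPH regeneration solution was added for 1 h at 37C. Luciferin product was read as luminescence.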
Potency is the fitted concentration of half-maximal effect.

Row | Compound | Potency [1] | Potency [2] | Potency [3] | Potency [4] | Potency [5]
1 | CCC[Si](OC)(OC)OC | 71 µM (active) | inactive | inactive |  | 
2 | CC(C)=CCC[C@H](C)CCO | 71 µM (active) | inactive | 63.3 µM (active) | inactive | 
3 | CC(=O)Nc1cccc(N)c1 | 57.2 µM (active) | inactive |  |  | 
4 | O=Cc1ccc(Cl)c([N+](=O)[O-])c1 | 22.4 µM (active) | inactive | 71 µM (active) | 22.4 µM (active) | 
5 | C(/C=C/C=C/Nc1ccccc1)=Nc1ccccc1 | inactive | inactive |  |  | 
6 | CCCCCCC/C=C/C=O | 79.6 µM (active) | inactive | inactive |  | 
7 | NCCOCCOCCN | inactive | inactive | inactive |  | 
8 | Nc1ccc(C(=O)Oc2ccccc2)c(O)c1 |  | inactive |  | 11.5 µM (active) | 27.5 µM (active)
9 | CCc1ccc(C(=O)C(C)CN2CCCCC2)cc1 (centres undefined) | 4.9 µM (active) | inactive | inactive | inactive | 
10 | N#Cc1ccc(CC(=O)c2cccc(C(F)(F)F)c2)cc1 | 20 µM (active) | 27.5 µM (active) | inactive | 25.2 µM (active) | 
11 | CC(=O)S[C@H](C(=O)N[C@H]1Cc2ccccc2[C@H]2CCC[C@@H](C(=O)O)N2C1=O)C(C)C | inactive | inactive | inactive | inactive | 
12 | CC(C)CCCCCCCOC(=O)c1ccc(C(=O)OCCCCCCCC(C)C)c(C(=O)OCCCCCCCC(C)C)c1 | inactive | inactive |  |  | 
13 | CCCCCCCCCCCCN1CCOCC1 | inactive |  | inactive | inactive | 
14 | CCCCCCCCNC | 22.4 µM (active) | inactive | inactive | inactive | 
15 | Cc1ccccc1CCO | inactive | inactive | inactive | inactive | 
